Test [1] can be described thus: small molecules captured by biotinylated probe aFSTL3 – biochemical, small-molecule microarray, fluorescence 635/667, stem cell growth factor project, primary screen (AID 1064).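 Further: measures binding of the biotinylated anti-FSTL3 antibody to printed compounds.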 The conditions noted are these: higher = more signal.
A short description of test [2]: binders from COS7 lysate, DM2A8 probe, primary screen, torsin A project, cell lysate, small-molecule microarray, fluorescence 635/667 (AID 1065). The conditions noted are these: higher = more signal, COS7 lysate expressing mutant human TOR1A.
Test [3] in a line: small molecules captured by biotinylated probe aFGF2 – biochemical, small-molecule microarray, fluorescence 635/667, stem cell growth factor project, primary screen (AID 1067).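 Further: measures binding of biotinylated aFGF2 protein to printed compounds on slides; z-score merges feature fluorescence and signal-to-noise across triplicate slides.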 The conditions noted are these: higher = more signal.
Test [4] in a line: small molecules captured by biotinylated probe aFGF10 – biochemical, small-molecule microarray, fluorescence 635/667, stem cell growth factor project, primary screen (AID 1071).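 Further: score merges 667 nm spot intensity and signal to noise from triplicate slides.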 The conditions noted are these: higher = more signal.
The target in test [5] is Neurogenic locus notch homolog protein 2 (Homo sapiens) (UniProt Q04721). Nature of the test: small molecules binding Notch2 protein – biochemical, small-molecule microarray, 635 nm fluorescence, stem cell growth factors, primary screen (AID 1073). The conditions noted are these: higher = more signal.
Sequence of Neurogenic locus notch homolog protein 2 (Homo sapiens) (Q04721 whole entry, looked up, canonical isoform): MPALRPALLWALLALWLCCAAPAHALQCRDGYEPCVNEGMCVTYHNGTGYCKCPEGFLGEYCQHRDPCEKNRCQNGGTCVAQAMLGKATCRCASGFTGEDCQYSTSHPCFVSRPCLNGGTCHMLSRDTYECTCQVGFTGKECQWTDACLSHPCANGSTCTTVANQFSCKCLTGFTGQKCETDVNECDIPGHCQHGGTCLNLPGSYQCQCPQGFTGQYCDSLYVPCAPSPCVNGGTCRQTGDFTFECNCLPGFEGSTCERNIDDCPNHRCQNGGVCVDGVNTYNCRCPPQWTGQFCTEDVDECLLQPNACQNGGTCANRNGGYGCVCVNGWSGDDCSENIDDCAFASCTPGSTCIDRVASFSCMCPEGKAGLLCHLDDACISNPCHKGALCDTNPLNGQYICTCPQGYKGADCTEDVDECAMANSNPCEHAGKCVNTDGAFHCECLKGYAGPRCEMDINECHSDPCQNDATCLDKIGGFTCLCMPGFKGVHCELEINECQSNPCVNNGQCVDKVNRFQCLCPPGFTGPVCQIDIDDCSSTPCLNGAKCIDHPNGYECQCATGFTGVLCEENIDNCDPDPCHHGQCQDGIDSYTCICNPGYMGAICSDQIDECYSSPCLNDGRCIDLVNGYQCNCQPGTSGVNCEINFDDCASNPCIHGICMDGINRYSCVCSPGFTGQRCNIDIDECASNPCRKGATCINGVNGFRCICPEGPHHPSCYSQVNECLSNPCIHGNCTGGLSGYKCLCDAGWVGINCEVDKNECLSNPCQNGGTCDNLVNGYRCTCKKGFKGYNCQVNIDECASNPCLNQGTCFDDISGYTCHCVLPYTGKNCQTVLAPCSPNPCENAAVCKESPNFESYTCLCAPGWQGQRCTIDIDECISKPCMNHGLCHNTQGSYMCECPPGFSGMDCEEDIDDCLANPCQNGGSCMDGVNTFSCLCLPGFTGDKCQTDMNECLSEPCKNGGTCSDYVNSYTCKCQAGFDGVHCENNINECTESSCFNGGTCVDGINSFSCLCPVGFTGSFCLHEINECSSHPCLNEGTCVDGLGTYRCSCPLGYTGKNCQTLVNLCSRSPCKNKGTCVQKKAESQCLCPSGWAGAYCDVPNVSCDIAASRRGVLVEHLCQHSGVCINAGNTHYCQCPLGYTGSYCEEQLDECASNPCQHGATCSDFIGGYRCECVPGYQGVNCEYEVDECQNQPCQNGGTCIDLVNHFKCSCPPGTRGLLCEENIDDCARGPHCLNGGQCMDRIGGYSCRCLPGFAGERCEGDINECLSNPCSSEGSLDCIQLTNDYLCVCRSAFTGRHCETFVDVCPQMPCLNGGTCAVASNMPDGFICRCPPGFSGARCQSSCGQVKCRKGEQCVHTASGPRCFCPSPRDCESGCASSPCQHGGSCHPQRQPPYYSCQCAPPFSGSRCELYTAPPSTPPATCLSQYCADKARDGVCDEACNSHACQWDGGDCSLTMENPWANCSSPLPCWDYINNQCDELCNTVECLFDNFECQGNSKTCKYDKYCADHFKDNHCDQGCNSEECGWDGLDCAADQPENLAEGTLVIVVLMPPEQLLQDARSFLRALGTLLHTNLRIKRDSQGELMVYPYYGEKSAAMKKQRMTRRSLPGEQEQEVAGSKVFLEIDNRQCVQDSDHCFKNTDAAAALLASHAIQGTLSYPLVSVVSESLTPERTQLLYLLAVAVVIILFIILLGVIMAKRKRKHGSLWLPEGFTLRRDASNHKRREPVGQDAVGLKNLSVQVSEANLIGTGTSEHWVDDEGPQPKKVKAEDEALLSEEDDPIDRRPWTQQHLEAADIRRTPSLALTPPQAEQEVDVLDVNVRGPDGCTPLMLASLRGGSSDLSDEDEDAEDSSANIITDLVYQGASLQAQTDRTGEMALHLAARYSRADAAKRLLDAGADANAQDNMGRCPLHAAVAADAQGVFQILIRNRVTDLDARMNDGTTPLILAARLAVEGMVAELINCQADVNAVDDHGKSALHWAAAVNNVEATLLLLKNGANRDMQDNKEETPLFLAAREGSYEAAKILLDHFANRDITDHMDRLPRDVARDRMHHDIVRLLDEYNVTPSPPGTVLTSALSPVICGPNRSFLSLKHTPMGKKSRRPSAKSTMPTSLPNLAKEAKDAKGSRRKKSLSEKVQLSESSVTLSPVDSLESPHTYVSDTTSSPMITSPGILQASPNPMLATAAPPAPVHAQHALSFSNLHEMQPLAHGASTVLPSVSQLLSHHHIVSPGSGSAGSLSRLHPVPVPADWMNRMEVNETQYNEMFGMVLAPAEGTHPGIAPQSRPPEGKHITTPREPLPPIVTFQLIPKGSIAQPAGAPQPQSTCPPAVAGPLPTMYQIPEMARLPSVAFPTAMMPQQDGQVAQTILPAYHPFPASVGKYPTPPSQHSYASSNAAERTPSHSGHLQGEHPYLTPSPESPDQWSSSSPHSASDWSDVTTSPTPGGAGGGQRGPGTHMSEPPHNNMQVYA
In test [6] the target is Pro-neuregulin-1, membrane-bound isoform (Homo sapiens) (UniProt Q02297). In words: small molecules binding neuregulin-1 protein – biochemical, small-molecule microarray, fluorescence 635/667, psychiatric disease protein project, primary screen (AID 1075).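 Further: score combines 667 nm spot fluorescence with signal to noise.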 The settings on record: NRG1 binding, 635 nm fluorescence, higher = more signal.
Sequence of Pro-neuregulin-1, membrane-bound isoform (Homo sapiens) (Q02297 whole entry, looked up, the tested form may be a part, canonical isoform): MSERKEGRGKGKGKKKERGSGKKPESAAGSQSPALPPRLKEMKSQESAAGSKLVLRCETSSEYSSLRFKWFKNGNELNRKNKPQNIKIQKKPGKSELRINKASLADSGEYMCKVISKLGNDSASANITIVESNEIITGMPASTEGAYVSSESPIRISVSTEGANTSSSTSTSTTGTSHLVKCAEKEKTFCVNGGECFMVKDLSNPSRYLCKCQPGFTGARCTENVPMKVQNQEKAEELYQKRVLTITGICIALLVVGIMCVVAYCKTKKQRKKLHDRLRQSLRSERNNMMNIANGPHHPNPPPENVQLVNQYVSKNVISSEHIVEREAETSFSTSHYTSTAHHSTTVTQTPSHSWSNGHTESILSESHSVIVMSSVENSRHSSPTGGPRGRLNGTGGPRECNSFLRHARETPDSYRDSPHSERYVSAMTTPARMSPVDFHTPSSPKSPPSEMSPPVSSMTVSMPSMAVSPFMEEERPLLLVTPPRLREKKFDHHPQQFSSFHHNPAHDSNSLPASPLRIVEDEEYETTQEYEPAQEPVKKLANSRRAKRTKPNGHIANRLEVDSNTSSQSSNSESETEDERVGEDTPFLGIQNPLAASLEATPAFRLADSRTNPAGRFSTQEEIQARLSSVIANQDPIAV
The test system of test [7] is Neuregulin-1 EGF-like domain. In words: small molecules binding NRG1 EGF domain – biochemical, small-molecule microarray, 635 nm fluorescence, primary screen (AID 1081).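 Further: binding of the protein to compounds printed on small-molecule microarray slides.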 The conditions noted are these: higher = more signal.
Test [8] is described as follows: FRG1 expression reporter modulators in myotubes – cell-based, C2C12 myotubes, firefly/Renilla luciferase, luminescence, FRG1 inhibition for FSHD, primary screen (AID 1084). The conditions noted are these: FRG1 promoter luciferase, higher = more signal, called active from +8 up or from −8 down.
Test [9] is described as follows: small molecules captured by biotinylated probe aFST – biochemical, small-molecule microarray, fluorescence 635/667, stem cell growth factor project, primary screen (AID 1086).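 Further: score merges 667 nm fluorescence with signal-to-noise of each printed compound spot.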 The settings on record: higher = more signal.
Test [10] can be described thus: binders of probe aHhip on microarray, primary screen, stem cell growth factor project, biochemical, small-molecule microarray, fluorescence 635/667 (AID 1087).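 Further: score merges spot fluorescence at 667nm with spot signal to noise ratio.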 The conditions noted are these: higher = more signal.
The test system of test [11] is PRMT1 (protein arginine N-methyltransferase 1). In words: small molecules binding arginine methyltransferase PRMT1 – biochemical, small-molecule microarray, 635 nm fluorescence, primary screen (AID 1088).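 Further: binding of Prmt1 protein to compounds spotted on small-molecule microarray slides.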 The settings on record: higher = more signal.
The nature of test [12]: growth effects on S. cerevisiae YJM789 – YJM789 clinical isolate, OD600, 24 h, basal, primary screen (AID 1089).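 Further: growth of clinical yeast isolate S. cerevisiae YJM 789 seeded 1000 cells per well; test concentration not given here.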 The settings on record: higher = more signal, called active from +8 up or from −8 down.
The nature of test [13]: S. pombe growth modifiers, basal conditions – strain 972, OD600, 24 h, no modulator, primary screen (AID 1090).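 Further: basal condition with compound alone and no growth modifier present; test concentration not given here.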 The conditions noted are these: S. pombe 972 growth, higher = more signal, called active from +8 up or from −8 down.
Test [14] can be described thus: budding yeast growth modifiers under rapamycin – strain BY4716, OD600, 96 h, primary screen (AID 1091). Further: test concentration not given here. The settings on record: S. cerevisiae BY4716 + rapamycin, higher = more signal, called active from +8 up or from −8 down.
Test [15] addresses Torsin-1A-interacting protein 2 (Homo sapiens) (UniProt Q8NFQ8). In words: small molecules binding lysate-expressed LULL1 – cell lysate, human LULL1 lysate, 635/667 nm fluorescence, primary screen (AID 1092).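 Further: probe is lysate of COS7 cells overexpressing human LULL1; score merges per-feature 667 nm fluorescence with signal-to-noise.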 The settings on record: small-molecule microarray, hLULL1 lysate binding, 635 nm fluorescence; higher = more signal.
Test [16] in a line: optical density change of DRC41 E. coli – strain DRC41, OD650, 24 h, E. coli filamentation project, primary screen (AID 1093).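 Further: MC1000 strain lacking acrAB efflux and sulA so SOS filamentation is blocked; test concentration not given here.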 The conditions noted are these: E. coli DRC41 growth, higher = more signal, called active from +8 up or from −8 down.
Test [17] in a line: probe aLefty2 binding to arrayed compounds – biochemical, biotinylated probe, 635/667 nm fluorescence, primary screen (AID 1094).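 Further: score merges spot fluorescence near 667 nm with spot signal-to-noise ratio.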 The settings on record: small-molecule microarray, higher = more signal.
Test [18] deals with Noggin (protein binding on small-molecule microarray). In words: small molecules binding Noggin protein – biochemical, 635/667 nm fluorescence, primary screen (AID 1095).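 Further: score merges 667 nm feature fluorescence with signal to noise over triplicate slides.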 The conditions noted are these: 635 nm fluorescence, higher = more signal.
Test [19] has as its target Neurogenic locus notch homolog protein 3 (Homo sapiens) (UniProt Q9UM47). Nature of the test: small molecules binding NOTCH3 protein – biochemical, 635/667 nm fluorescence, primary screen (AID 1096). The conditions noted are these: small-molecule microarray, 635 nm fluorescence, higher = more signal.
Test [20] is described as follows: probe aEGFR binding to arrayed compounds – biochemical, biotinylated probe, 635/667 nm fluorescence, primary screen (AID 1097).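 Further: probe is a biotinylated anti-EGFR antibody binding compounds printed on slides; score combines fluorescence near 667 nm and signal to noise of each spot.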 The conditions noted are these: small-molecule microarray, higher = more signal.

Experimental findings from PubChem BioAssay are described below.

Active and inactive are the calls of the source.

Sequence of Torsin-1A-interacting protein 2 (Homo sapiens) (Q8NFQ8 whole entry, looked up): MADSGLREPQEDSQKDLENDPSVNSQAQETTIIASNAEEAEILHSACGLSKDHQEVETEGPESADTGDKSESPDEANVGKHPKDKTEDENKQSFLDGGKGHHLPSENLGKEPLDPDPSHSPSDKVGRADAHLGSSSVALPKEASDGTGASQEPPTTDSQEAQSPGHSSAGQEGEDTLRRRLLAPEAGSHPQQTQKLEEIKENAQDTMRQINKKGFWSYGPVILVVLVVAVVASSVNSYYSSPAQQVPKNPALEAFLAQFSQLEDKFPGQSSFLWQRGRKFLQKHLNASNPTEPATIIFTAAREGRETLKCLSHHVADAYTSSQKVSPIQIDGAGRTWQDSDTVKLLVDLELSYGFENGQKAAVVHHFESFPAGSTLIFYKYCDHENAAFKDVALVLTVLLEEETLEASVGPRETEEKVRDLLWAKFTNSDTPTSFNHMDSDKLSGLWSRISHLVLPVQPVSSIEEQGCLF

Regarding `[N-]=[N+]=NCc1ccccc1[C@@H]1OC(c2ccc(OCCCO)cc2)=N[C@]1(Cc1ccccc1)C(=O)NCC(O)CO` (stereo not given in full), the composite z-score in [1] is 0.798; in test [2] it was 0.42; in [3], 0.126; in [4], 0.343; in test [5], -0.119; in [6], 1.84. For the same compound, the composite z-score was 1.2 in [7]; 0.421 in [9]; 0.132 in test [10]; 1.25 in test [11]; 3.44 in test [15]; 0.414 in [17]. The composite z-score was 0.238 in [18], -0.27 in test [19] and 0.411 in test [20]. In addition, the z-score in [8] is -0.339 (inactive); in [12] it was -0.427 (inactive); in [13], 0.0493 (inactive); in test [14], -0.659 (inactive); in test [16], 0.123 (inactive).

`O=C1C2C=CC(C(O)c3cc(C(F)(F)F)cc(C(F)(F)F)c3)N(n3cnnc3)C2C(=O)N1Cc1ccccc1` (stereo not given): the composite z-score in test [1] was -0.153; in test [2] it was 0.0607; in test [3], -0.0628; in [4], -0.251; in test [5], 0.203; in [6] it was 0.339. For the same compound, the composite z-score in test [7] was -0.159; in test [9], 0.368; in test [10], 0.144; in test [11], 0.369; in test [15], 2.5; in [17], -0.191. The composite z-score in test [18] is -0.267; in [19], 0.679; in test [20], -0.139. For the same compound, the z-score in [8] is 1.1 (inactive); in test [12], -0.572 (inactive); in test [13], 0.685 (inactive); in test [14], -0.384 (inactive); in [16] it was 0.0068 (inactive).

Regarding `CC1(C)[C@@H]2CC(C(O)C3C=CC4C(=O)N(Cc5ccccc5)C(=O)C4N3n3cnnc3)=C[C@H]1C2` (stereo not given in full), the composite z-score in test [1] was -0.0224; in [2], 0.839; in test [3], 0.0119; in test [4], 0.959; in test [5], 1.33; in test [6], 1.56. In addition, the composite z-score in [7] stood at 1.39; in [9], 1.06; in [10], 0.0053; in test [11] it was 1.29; in test [15] it was 3.12; in [17] it was 0.104. The composite z-score in test [18] is 0.458; in test [19], 0.791; in [20] it was 0.0564. In addition, the z-score in test [8] was 0.349 (inactive); in [12], 0.0365 (inactive); in test [13], 1.57 (inactive); in test [14], 1.38 (inactive); in test [16], -0.117 (inactive).

`CCOC(=O)C[C@H]1[C@H](OC(=O)c2ccc(C(=O)c3ccccc3)cc2)[C@@H](NC(=O)c2ccc3ccccc3n2)c2cc(OCCCO)ccc2N1C(=O)c1ccccc1`: the composite z-score in test [1] is -0.384; in test [2], 0.264; in test [3] it was 0.0498; in test [4], 1.03; in [5], 0.454; in [6], 0.45. Moreover, the composite z-score was 0.975 in test [7]; 0.493 in test [9]; -0.243 in test [10]; 1.23 in test [11]; 1.94 in test [15]; -0.025 in test [17]. Further, the composite z-score was 0.552 in test [18], 0.99 in test [19] and 0.0864 in test [20]. Besides, the z-score in test [8] was 0.823 (inactive); in test [12], -0.658 (inactive); in [13], 0.103 (inactive); in test [14] it was -0.291 (inactive); in [16], -1.16 (inactive).

Consider `NCCCCCNC(=O)[C@@H]1C[C@@H]2C(=O)N[C@@H](Cc3ccccc3)C(=O)N2[C@@H]1c1ccc(O)cc1`, for which the composite z-score was 0.266 in test [1]; 0.0499 in [2]; 0.0257 in [3]; 0.507 in test [4]; 1.12 in [5]; 1.05 in test [6]. Moreover, the composite z-score is 1.24 in test [7]; 0.918 in [9]; -0.175 in [10]; 1.31 in [11]; 1.66 in [15]; -0.0717 in test [17]. The figures for the composite z-score in test [18], in test [19] and in test [20] were 0.923, 0.452 and 0.0381, respectively. In addition, the z-score in [8] is 0.227 (inactive); in test [12], -0.247 (inactive); in [13], -0.448 (inactive); in test [14] it was -0.367 (inactive); in test [16], -0.811 (inactive).
